# In the library only some 19% were active in any assay of this set; here they are far more common.
# TDP1 cell CPT: DT40-hTDP1 cell growth loss with CPT; chicken DT40 Tdp1-/-;hTDP1 cells + 20 nM CPT, ATP luminescence, 48 h; Potency, µM (top dose mostly 46.2 µM), without a hit: at the highest dose activity change, negative = growth inhibition, hits mostly inhibitors; actives 12% (n = 420,000); AID 686979; note: nearly all actives have a fitted effect of over 55% in size
#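 Cell growth measured by CellTiter-Glo luminescence after a minimum 48 h, 37 C compound exposure with 20 nM CPT in Tdp1-knockout DT40 cells stably expressing hTDP1, seeded 400/well; qHTS titration format.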
# TDP1 block: TDP1 (human) enzyme inhibition; actives 0.28% (n = 350,000); recombinant TDP1, AlphaScreen DNA substrate cleavage; Potency, µM (doses to about 130 µM), for the others: at the highest dose activity change, negative = inhibition, most hits filed as inhibitors; note: nearly all actives have a fitted effect of over 40% in size
#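 AlphaScreen read-out: signal falls as enzyme removes the 3' tyrosine-FITC from a 5'-biotinylated DNA oligo (15 nM, 5 min, RT). Enzyme was E. coli-made recombinant Tdp1 at 1 nM, exposed to compound for 15 min beforehand; beads 10 ug/ml, 10 min.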
# Gal4-VP16 FLuc: Gal4-VP16 reporter inhibition counter-screen | Drosophila S2 Gal4-VP16 UAS-luciferase, luminescence, 20 h | Potency, µM (doses to about 53.6 µM), inactives show top-dose activity, negative = inhibition, hits mostly inhibitors | actives 3.5% (n = 310,000) | AID 2546;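 note: Gal4-VP16 expression switched on by copper sulfate through the metallothionein promoter; nearly all actives have a fitted effect of over 50% in size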
# RORg inh: blocks mouse ROR gamma transcriptional activity | P51450 | Drosophila S2 Gal4-RORgamma UAS-luciferase reporter, 20 h | actives 5.4% (n = 310,000) | Potency, µM (highest dose often 53.6 µM), for inactives: at the highest dose activity change, negative = inhibition, usual class: inhibitors; note: nearly all actives have a fitted effect of over 60% in size
# Target sequence (P51450 whole entry, looked up, the tested form may be a part): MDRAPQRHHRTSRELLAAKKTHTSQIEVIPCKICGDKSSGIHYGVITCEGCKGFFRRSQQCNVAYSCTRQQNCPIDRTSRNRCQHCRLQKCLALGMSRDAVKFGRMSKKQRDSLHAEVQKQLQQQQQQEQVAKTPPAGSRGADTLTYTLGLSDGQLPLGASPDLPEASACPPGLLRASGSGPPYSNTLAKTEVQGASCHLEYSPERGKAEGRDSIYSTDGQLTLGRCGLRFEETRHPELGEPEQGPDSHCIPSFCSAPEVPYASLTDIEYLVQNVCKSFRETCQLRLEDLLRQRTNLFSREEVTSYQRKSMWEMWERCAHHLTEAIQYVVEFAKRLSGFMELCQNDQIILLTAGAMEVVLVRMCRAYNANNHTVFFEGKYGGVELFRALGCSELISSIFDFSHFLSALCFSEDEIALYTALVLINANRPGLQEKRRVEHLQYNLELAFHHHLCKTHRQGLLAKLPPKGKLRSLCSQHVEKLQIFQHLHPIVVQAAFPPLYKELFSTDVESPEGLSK
#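 Luciferase reporter read in Schneider cells carrying Gal4-RORγ (mouse) and UAS-Photinus luciferase; cells given compound 1 h before 700 uM copper sulfate induction, then incubated 20 h at ambient temperature.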
# DT40 TDP1 no CPT: qHTS for Inhibitors of human tyrosyl-DNA phosphodiesterase 1 (TDP1): qHTS in cells in absence of CPT; Potency, µM (series often up to 46.2 µM), inactives show at the highest dose activity change, negative = growth inhibition, actives largely listed as inhibitors; actives 15% (n = 420,000); DT40 Tdp1-/- hTDP1 cells, no CPT, ATP luminescence, 48 h; note: nearly all actives have a fitted effect of over 55% in size
#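 Stably hTDP1-transfected Tdp1-null chicken DT40 cells were treated with library compounds minus camptothecin and grown for at least 48 hr at 37 °C, after which cellular ATP was quantified by luminescence.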
# Starred values were filed as active, the others as inactive; ? = inconclusive; · = no result shown; [ ] = another dose, or the depositor's remark. Calls come from the whole dose curve; as a rule, active = well fitted curve in the direction sought with a large enough effect; inconclusive = small, poorly fitted or top-dose-only effect, or another doubt; inactive = no such curve, though single readings can be large; an effect the other way counts as inactive or inconclusive. % is set by controls: 0 for no effect and ±100 for the full control effect; potency is the fitted concentration of half-maximal effect.
SMILES,TDP1 cell CPT,TDP1 block,Gal4-VP16 FLuc,RORg inh,DT40 TDP1 no CPT
Cc1cccc(Cn2c(=O)n(Cc3ccccc3)c(=O)c3c2c2cc(C)ccc2n3C)c1,-5%,6%,·,·,-19%
COc1cc(-c2cc(NC=O)c3ncc(-c4ccc(C(C)=O)cc4)n3c2)cc(OC)c1OC,10µM*,·,·,·,7.3µM*
CCN1CCN(c2ccc(NC(=O)c3ccc(Cl)c(S(=O)(=O)N4CCCC4)c3)cc2)CC1,?,2%,·,·,?
CCN1CCN(C(=O)c2ccc3c(c2)N(Cc2cccc(Cl)c2)C(=O)c2ccccc2S3=O)CC1 (centres undefined),?,-1%,·,·,21µM*
CCc1nc(-c2cc(S(=O)(=O)N3CCN(c4ccccc4OC)CC3)ccc2OC)no1,-27%,6%,·,·,?
Cc1cc(OCC(=O)N(Cc2ccc(N(C)C)cc2)C2CCS(=O)(=O)C2)cc(C)c1Cl (centres undefined),?,8%,·,·,18µM*
CN1C(=O)C(O)(CC(=O)c2cccnc2)c2ccccc21 (centres undefined),12µM*,5%[56.1 µM],1%,-4%,10µM*
O=C(NNC(=O)C1CC(=O)N(c2ccc3c(c2)OCCO3)C1)c1ccc(F)cc1 (centres undefined),13%,·,·,·,2%
CCCc1nnc(SCC(=O)N2CCCCC2C)n1CCOC (centres undefined),-14%,6%,-2%,15%,?
CCC(=O)N1CCc2cc(Br)cc(S(=O)(=O)NCc3ccccc3)c21,-3%,6%,·,·,?
COc1cc(-c2nc3ccccn3c2NCc2ccccc2)ccc1SC1CCCCC1,26µM*,·,·,·,?
O=C(O)CCCCCN1C(=O)/C(=C\c2cn(-c3ccccc3)nc2-c2cccs2)SC1=S,?,·,1%,?,-18%
COc1ccc(C2c3ccc4ccccc4c3Oc3ncn(CCO)c(=N)c32)cc1 (centres undefined),?,·,?,?,26µM*
Cc1cccc(OC(C)C(=O)Nc2nc(-c3ccncc3)cs2)c1 (centres undefined),?,2%,·,·,23µM*
Cc1nn(CCC(N)=S)c2nc(-c3cccs3)cc(C(F)(F)F)c12,?,3%,6.3µM*,7.1µM*,?
O=C(NCc1ccccc1)C(CCc1ccccc1)n1c(=O)c(-c2cc3ccccc3[nH]2)nc2ccccc21 (centres undefined),13µM*,·,·,·,9.2µM*
O=C(O)C1CCCN(S(=O)(=O)c2ccc3c(c2)OCCO3)C1 (centres undefined),-6%,6%,-4%,-12%,-1%
Cc1cc(C(=O)CSc2nnc(-c3ccc(Cl)cc3)n2CC2CCCO2)c(C)n1C (centres undefined),12µM*,1%,-6%,2%,23µM*
S=C(Nc1ccccc1Cl)N1CCN(Cc2ccccc2)CC1,-1%,-1%,6%,?,-16%
CC(C)(C)c1ccc(OCC(=O)NNC(=S)NC(=O)c2ccco2)c(Br)c1,21µM*,8%,8.9µM*,5µM*,10µM*
O=C(CN1CCN(Cc2ccc(F)cc2Cl)S1(=O)=O)Nc1ccc(F)cc1,12µM*,3%,·,·,15µM*
CC(C)C(=O)NCCc1nc(-c2ccccc2Cl)no1,-6%,·,·,·,-13%
Nc1ncc(-c2nnnn2-c2ccc(Cl)cc2)c(-c2ccc(Cl)cc2)n1,4.6µM*,4%,-15%,?,5.8µM*
CNc1nc2c(N)ncnc2n1[C@H]1O[C@@H](CO)[C@H](O)[C@@H]1O,?,·,-2%,?,?
Cc1cccc(CSc2nnc([C@@H]3CCCN3C(=O)OC(C)(C)C)o2)c1,?,2%,2%,13%,?
SMILES,TDP1 cell CPT,TDP1 block,Gal4-VP16 FLuc,RORg inh,DT40 TDP1 no CPT
O=C(Nn1cc(C(=O)Nc2ccccc2F)c2ccccc2c1=O)c1cnccn1,?,-2%,?,?,?
CC(=O)N(Cc1cccs1)Cc1cc2ccc(C)c(C)c2nc1Cl,18µM*,5%,-19%,-3%,21µM*
COc1ccc(CCNC(=O)CC(c2ccccc2)c2cc(C)ccc2O)cc1OC (centres undefined),26µM*,·,-3%,20%,13µM*
FC(F)(F)c1ccc(Nc2nnnc3ccccc23)cc1,?,·,17%,?,3.7µM*
O=C(NCCSc1c[nH]c2ccccc12)c1c(F)cccc1F,-20%,·,-5%,3%,-27%
COc1ccccc1NS(=O)(=O)c1cccc(C(=O)N/N=C/c2cn(-c3ccccc3)nc2-c2ccccc2)c1,?,2%,6.3µM*,1.6µM*,?
Cc1ccc(-n2c3nc(=O)n(C)c(=O)c-3cc3ccccc32)cc1,?,·,5%,-1%,?
CC(C)(CN1CCCCC1)NS(=O)(=O)c1ccc(Cl)cc1,-9%,5%,10%,-9%,-8%
Cc1cc(C)cc(NC(=O)c2cccc(N3CCCS3(=O)=O)c2)c1,15µM*,-3%,·,·,?
COc1ccc(-c2cn(CC3CCCCC3)nn2)cc1,-13%,·,?,29%,3%
CCCCn1c(CCl)nc2cc(S(=O)(=O)N3CCOCC3)ccc21,4.6µM*,2%,·,·,6.5µM*
COc1ccc2cc(CN(CC3CCCO3)S(=O)(=O)c3ccccc3)c(=O)[nH]c2c1 (centres undefined),?,-2%,5%,2%,-26%
O=C(O)c1cc(S(=O)(=O)Nc2ccc3cn[nH]c3c2)ccc1Cl,2%,3%,·,·,2%
C=C(C)CSc1nc2sc3c(c2c(=O)n1C1CCCCC1)CCN(C)C3,5.8µM*,0%,5%,-12%,6.5µM*
COC(=O)c1ccc2nc(C)cc(Nc3ccc(N(C)C)cc3)c2c1,-1%,11%,-2%,?,?
COc1ccc(OCC(=O)N(Cc2cccs2)c2ccc(OC)cc2)cc1,16µM*,5%,·,·,23µM*
Cc1ccc(C(=O)N2CCN(c3cccc(Cl)c3)CC2)cc1-n1c(C)nc2cccnc21,10µM*,0%,·,·,9.2µM*
Cc1ccc2[nH]cc(C(c3ccccc3)c3cccs3)c2c1 (centres undefined),?,1%,·,·,18µM*
O=C(CCS(=O)(=O)c1ccccc1)Nc1ccc(S(=O)(=O)Nc2ncccn2)cc1,-10%,5%,2%,-19%,-13%
O=C(Oc1ccc(/C=N/NC(=O)c2ccccn2)cc1)c1cccc(F)c1,-1%,·,·,·,-25%
CC(=O)Nc1cc(-c2ccc(F)cc2)cn2c(-c3ccc(F)c(Cl)c3)cnc12,?,·,·,·,23µM*
CCOC(=O)c1ccc(NC(=O)C(=O)NCC2(c3ccc(OC)cc3)CCOCC2)cc1,?,·,?,?,15µM*

# Screening results as filed in PubChem.
